Several values for one entry are separate records, joined by “and”; a condition that tells them apart may be missing. Identical values can stand only once. Activity calls are given as the source filed them. The calls were made as follows: active = hit-call score of the fitted dose curve at least 0.9, where 1 is the maximum; inactive = score below 0.9.
What was measured:
[1] = read-out: Interleukin-6 (IL6), IL6 (gene 3569); experiment: BSK_CASM3C_IL6: BioMAP Diversity Plus: CASM3C Assay for Interleukin-6 (IL6) Biomarker Activity for (AID 2283040); settings: primary human coronary artery smooth muscle cells; actives raise or lower the signal
[2] = read-out: Tissue plasminogen activator (tPA), PLAT (gene 5327); experiment: BSK_BE3C_tPA: BioMAP Diversity Plus: BE3C Assay for Tissue plasminogen activator (tPA) Biomarker Activity (AID 2283041); settings: primary human bronchial epithelial cells; actives raise or lower the signal
How it was run: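 Primary human lung bronchial epithelial cultures receive test chemical; after 24 h, tPA is quantified by ELISA, and gain or loss of signal is fitted bidirectionally relative to DMSO baseline.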

[3] = read-out: Interleukin-8 (IL8), CXCL8 (gene 3576); experiment: BSK_CASM3C_IL8: BioMAP Diversity Plus: CASM3C Assay for Interleukin-8 (IL8) Biomarker Activity (AID 2283042); settings: primary human coronary artery smooth muscle cells; actives raise or lower the signal;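 also: IL-8 protein level quantified by ELISA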
[4] = read-out: Human Leukocyte Antigen - DR isotype (HLADR), HLA-DRA (gene 3122); experiment: BSK_CASM3C_HLADR: BioMAP Diversity Plus: CASM3C Assay for Human Leukocyte Antigen - DR isotype (HLADR) Biomarker Activity (AID 2283043); settings: primary human coronary artery smooth muscle cells; actives raise or lower the signal;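 also: cell-surface HLA-DR protein level quantified by ELISA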
[5] = read-out: Macrophage colony-stimulating factor (MCSF), CSF1 (gene 1435); experiment: BSK_CASM3C_MCSF: BioMAP Diversity Plus: CASM3C Assay for Macrophage colony-stimulating factor (MCSF) Biomarker Activity (AID 2283044); settings: primary human coronary artery smooth muscle cells; actives raise or lower the signal;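 also: M-CSF protein amount quantified by ELISA after 24 h exposure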
[6] = read-out: Low-density lipoprotein receptor (LDLR), LDLR (gene 3949); experiment: BSK_CASM3C_LDLR: BioMAP Diversity Plus: CASM3C Assay for Low-density lipoprotein receptor (LDLR) Biomarker Activity (AID 2283045); settings: primary human coronary artery smooth muscle cells; actives raise or lower the signal;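 also: LDLR protein level on the cell surface quantified by ELISA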
[7] = read-out: Monocyte Chemoattractant Protein-1 (MCP1), CCL2 (gene 6347); experiment: BSK_CASM3C_MCP1: BioMAP Diversity Plus: CASM3C Assay for Monocyte Chemoattractant Protein-1 (MCP1) Biomarker Activity (AID 2283046); settings: primary human coronary artery smooth muscle cells; actives raise or lower the signal;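 also: MCP-1 level quantified by ELISA 24 h after dosing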
[8] = BSK_CASM3C_Proliferation: Cell Proliferation Assessment in the BioMAP Diversity Plus: CASM3C Assay (AID 2283047); settings: primary human coronary artery smooth muscle cells;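 also: sulforhodamine B total protein stain as relative cell number at 560 nm; sub-confluent cells exposed 48 h before staining; fitted both ways against DMSO so gain or loss of cell number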
[9] = read-out: Monokine induced gamma interferon (MIG), CXCL9 (gene 4283); experiment: BSK_CASM3C_MIG: BioMAP Diversity Plus: CASM3C Assay for Monokine induced gamma interferon (MIG) Biomarker Activity (AID 2283048); settings: primary human coronary artery smooth muscle cells; actives raise or lower the signal;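 also: MIG protein level measured by ELISA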
[10] = read-out: serum amyloid A (SAA), SAA1 (gene 6288); experiment: BSK_CASM3C_SAA: BioMAP Diversity Plus: CASM3C Assay for serum amyloid A (SAA) Biomarker Activity (AID 2283049); settings: primary human coronary artery smooth muscle cells; actives raise or lower the signal;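 also: SAA protein level quantified by ELISA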

Measured: AC50

O=C(O)COc1ccc(Cl)cc1Cl
inactive: all assays above

CCC(C)Nc1c([N+](=O)[O-])cc(C(C)(C)C)cc1[N+](=O)[O-] (configuration not stated)
inactive: all assays above

O=[N+]([O-])/N=C1\NCCN1Cc1ccc(Cl)nc1
inactive: all assays above

COC(=O)c1ccccc1S(=O)(=O)NC(=O)Nc1nc(C)nc(OC)n1
inactive: all assays above

COc1cc(OC)nc(NC(=O)NS(=O)(=O)c2cc(NC=O)ccc2C(=O)N(C)C)n1
inactive: all assays above

Cc1cc(C)nc(NC(=O)NS(=O)(=O)c2ccccc2C(=O)OC2COC2)n1
inactive: all assays above

N#CN
inactive: all assays above

CCC(C)(C)C(=O)OC1=C(c2ccc(Cl)cc2Cl)C(=O)OC12CCCCC2
active: [2] 20 µM | [5] 13.7 µM | [8] 25.7 µM
inactive: all other assays above

CC1(C)C(C=C(Cl)Cl)C1C(=O)OC(C#N)c1ccc(F)c(Oc2ccccc2)c1 (configuration not stated)
inactive: all assays above

Oc1cc(Cl)ccc1Oc1ccc(Cl)cc1Cl
active: [2] 20.4 µM [middle of 4 runs] | [3] 37.7 µM [middle of 4 runs] | [4] 29.4 µM [middle of 4 runs] | [5] 34 µM [middle of 4 runs] | [6] 30 µM [middle of 4 runs] | [7] 33.6 µM and 37.7 µM and 31.4 µM | [8] 17.6 µM [middle of 4 runs] | [9] 37.8 µM [middle of 4 runs] | [10] 32 µM [middle of 4 runs]

Clc1ccccc1-c1nnc(-c2ccccc2Cl)nn1
not listed: [8]
inactive: all other assays above

O=C1c2ccccc2C(=O)N1SC(Cl)(Cl)Cl
inactive: [2] | [6] | [10]
active: [1] 30.3 µM | [3] 38.6 µM | [4] 28.7 µM | [5] 16 µM | [7] 30 µM | [8] 18.8 µM | [9] 30.4 µM

COC(=O)c1ccccc1CS(=O)(=O)NC(=O)Nc1nc(OC)cc(OC)n1
inactive: all assays above

CCC(C)(NC(=O)c1cc(Cl)c(C)c(Cl)c1)C(=O)CCl (configuration not stated)
active: [2] 11 µM | [4] 17.7 µM | [5] 25.2 µM | [7] 22.9 µM | [8] 18.5 µM | [9] 17.5 µM | [10] 14.4 µM
inactive: [1] | [3] | [6]

CCCN(CCC)c1c([N+](=O)[O-])cc(C(F)(F)F)cc1[N+](=O)[O-]
inactive: all assays above

O=C(O)CCCOc1ccc(Cl)cc1Cl
inactive: all assays above

Cc1[nH]c(=O)n(C(C)(C)C)c(=O)c1Cl
inactive: all assays above

CC1(c2ccc(Oc3ccccc3)cc2)OC(=O)N(Nc2ccccc2)C1=O (configuration not stated)
active: [8] 13.7 µM
inactive: all other assays above

CC(C)OC(=O)Nc1cccc(Cl)c1
inactive: all assays above

CNC(=O)/C=C(\C)OP(=O)(OC)OC
inactive: all assays above

CCc1ccc(C(=O)NN(C(=O)c2cc(C)cc(C)c2)C(C)(C)C)cc1
active: [8] 22.9 µM
inactive: all other assays above

C#CCN1C(=O)COc2cc(F)c(N3C(=O)C4=C(CCCC4)C3=O)cc21
inactive: all assays above

COP(=O)(OC)OC=C(Cl)Cl
active: [8] 8.32 µM
inactive: all other assays above

CN1CSC(=S)N(C)C1
active: [1] 16.4 µM | [8] 14.5 µM
not listed: [5]
inactive: all other assays above

CC(C)(C)C(O)C(Oc1ccc(Cl)cc1)n1cncn1 (configuration not stated)
inactive: all assays above

CCOC1Oc2ccc(OS(C)(=O)=O)cc2C1(C)C (configuration not stated)
inactive: all assays above

COc1nn(CSP(=S)(OC)OC)c(=O)s1
inactive: all assays above
